Whole data set: some 39,000 sequences, median “fluorescence intensity (a.u.)” near 4,300, cut for the highest 2% near 39,000. The full list was thinned out, with the highest values kept by preference.
The sequences below were run against T1, OsSMF1 (Oryza sativa, UniProt Q6ZLB0 1-436) (assay: protein-binding microarray (RPBM); PBS, 2% BSA, 51.3 ng/ul salmon testes DNA, 50 uM zinc acetate, 200 nM TF, 25 C, 1 h; high values mean tight binding). Conditions: protein: recombinant; tags: N-terminal polyhistidine and DsRed monomer fusion (pET32a); chain copies: 2; label: CyDye5-dUTP incorporated in the synthesized complementary strand; 3' TTTTT single-stranded linker to array surface; dsDNA, one strand shown.
T1 sequence: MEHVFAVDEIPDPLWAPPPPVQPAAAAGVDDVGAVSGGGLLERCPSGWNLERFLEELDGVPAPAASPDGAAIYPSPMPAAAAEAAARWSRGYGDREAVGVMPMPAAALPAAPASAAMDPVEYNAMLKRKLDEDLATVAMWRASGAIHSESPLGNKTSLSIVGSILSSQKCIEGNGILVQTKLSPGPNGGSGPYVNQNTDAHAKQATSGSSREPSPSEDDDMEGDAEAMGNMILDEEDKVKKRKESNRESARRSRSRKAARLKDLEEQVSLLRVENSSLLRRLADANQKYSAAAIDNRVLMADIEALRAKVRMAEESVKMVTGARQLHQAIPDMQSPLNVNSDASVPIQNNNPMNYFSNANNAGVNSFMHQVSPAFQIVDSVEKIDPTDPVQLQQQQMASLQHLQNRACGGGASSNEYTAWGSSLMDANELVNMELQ
Method in brief: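 The binding signal is fluorescence intensity per feature, in arbitrary units, read on an Axon 4000B scanner. Polyhistidine- and DsRed-tagged transcription factors (N-terminal fusions) from E. coli BL21-CodonPlus were purified on Ni–NTA and applied at 200 nM for 1 h at 25 °C to a double-stranded, BSA-blocked custom Agilent array in buffer with 50 µM zinc acetate.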
In the case of “GGAAGCGGCTGCTGACAATGGGGATTAGATAGGCTAAGGGCGGAGTCACCTAGTGCAG”, the binding signal is reported as 3700 fluorescence intensity (a.u.).
For “AAGAGGATCGCAATCGTGAAAACTTCGCAAGTGTTCAGAACGGAGTCACCTAGTGCAG”, the binding signal was 59100 fluorescence intensity (a.u.).
In the case of “TTAAAGAAATGGTTGGTGCTGCTCCGACTCCCTGTTTCCTCGGAGTCACCTAGTGCAG”, the binding signal is reported as 16200 fluorescence intensity (a.u.).
For “CGTTGGGCTCAAGGGGAGGGATATCTATCTAACAGTAACACGGAGTCACCTAGTGCAG”, the binding signal was 4110 fluorescence intensity (a.u.).
With “CCGTTGAATGTGCCAGACAAACTGAGTGTAATTTAATATTCGGAGTCACCTAGTGCAG” the binding signal was 65100 fluorescence intensity (a.u.).
“TAGGCCCACACCTAGTCAGCTCAATCGAAATACAACCCACCGGAGTCACCTAGTGCAG” was tested, and the binding signal was 3450 fluorescence intensity (a.u.).
With “ATGCATGACAGCACACCACACATTGACACCACTGAGGCAGCGGAGTCACCTAGTGCAG” the binding signal was 3260 fluorescence intensity (a.u.).
For “GACACCACCGCCGCCGCCGTCCTCGTCATCTCCAGATCGCCGGAGTCACCTAGTGCAG”, the binding signal was 9120 fluorescence intensity (a.u.).
In the case of “CCTAAATAAGCTAGCAAAATAGCCAATGCCAGCCAATATTCGGAGTCACCTAGTGCAG”, the binding signal is reported as 28300 fluorescence intensity (a.u.).
With “ATCTGTCTTTGTTTGAAATCAGATTGGTTCAAAACAAGCGCGGAGTCACCTAGTGCAG” the binding signal was 21900 fluorescence intensity (a.u.).
In the case of “TGCAGCAGGAGATCGATCGATCGATCGATCCAACCGAATGCGGAGTCACCTAGTGCAG”, the binding signal is reported as 3260 fluorescence intensity (a.u.).
“CGGTGGTTTTGGCTGACGTGGCACCTATGTGGCAAATTTGCGGAGTCACCTAGTGCAG” was tested, and the binding signal was 7870 fluorescence intensity (a.u.).
“ACGGGCACGACGACCGTCGTGCTCACGGCCGCCGACGTCGCGGAGTCACCTAGTGCAG” was tested, and the binding signal was 4140 fluorescence intensity (a.u.).
In the case of “CAAATAGAACATAGCCATACGAAATGACTCACTAACCTCTCGGAGTCACCTAGTGCAG”, the binding signal is reported as 4910 fluorescence intensity (a.u.).
For “AAACCCGGAGAGAGTGGTGTTCGTGGACGTCACCCCATTTCGGAGTCACCTAGTGCAG”, the binding signal was 4440 fluorescence intensity (a.u.).
“GGGCACTCGAACCATCTAGTGCAGACGTGGTAACTGGCGCCGGAGTCACCTAGTGCAG” was tested, and the binding signal was 5510 fluorescence intensity (a.u.).
With “ACGATTAATTGTTTAGTAAGCGTGCTGACGTTAAACGAGACGGAGTCACCTAGTGCAG” the binding signal was 3690 fluorescence intensity (a.u.).
“TGCTACATAAGTGACACGTCAACACCACGTTGTATAAAGACGGAGTCACCTAGTGCAG” was tested, and the binding signal was 53700 fluorescence intensity (a.u.).
For “TGTTAAATTCGTCTCGCAAAATAGCCTAAGGGTTATAGAACGGAGTCACCTAGTGCAG”, the binding signal was 40500 fluorescence intensity (a.u.).
In the case of “GAAAGGGATGGCTCACTTGAAACGTACTGCTCCCTGCCCCCGGAGTCACCTAGTGCAG”, the binding signal is reported as 3160 fluorescence intensity (a.u.).
With “TTGTGATGTCCATGTCACATGCAGTCCATTAAGGCCCTTGCGGAGTCACCTAGTGCAG” the binding signal was 5190 fluorescence intensity (a.u.).
In the case of “CACACATTCGCACCGCCGACGCCGAACAGAACAACAACAACGGAGTCACCTAGTGCAG”, the binding signal is reported as 64700 fluorescence intensity (a.u.).
“GACCCACGCCTTCGGGTCCACATGTCATAGCCTATCCACCCGGAGTCACCTAGTGCAG” was tested, and the binding signal was 3550 fluorescence intensity (a.u.).
With “GCCGCTACAAACCGTGGGCAAGACGTGTCGCCATGGGAGCCGGAGTCACCTAGTGCAG” the binding signal was 4560 fluorescence intensity (a.u.).
